# From PubChem BioAssay (NCI)
# The panel holds about 83,000 compounds, 20% with a hit somewhere; the sample as a whole holds those more often.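 Treatment: one concentration, 48 hours, 96-well format. Scoring: percent growth, with anything below 10 considered active.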 A number with no mark means an inactive call. Calls of active or inactive are those of the source.
# System: SNB-75 CNS
# Experiment: NCI-60 one-dose screen, 48 h (100 = growth as untreated, 0 = no growth, -100 = all killed)
# Details: 10 µM unless noted
row,SMILES,growth
1,COc1cc2c(c(OC)c1OC)CCC(c1cccc(NC(=O)c3ccc(Br)cc3)c1)O2 (stereo not given),86%
2,N#Cc1nc(-c2ccc(F)cc2)oc1S(=O)(=O)N1CCCCC1,92%
3,Clc1ccc(/C=N\N=C\c2ccc(Cl)c(Cl)c2)cc1Cl,123%
4,C1CCC([PH+](C2CCCCC2)C2CCCCC2[PH+](C2CCCCC2)C2CCCCC2)CC1.[Au].[CH-]1CCCCC1C1CCCC[N-]1 (stereo not given),-31.8% (active)
5,Cn1c(=O)c2nc(/C=C/c3ccccc3)c(=O)[nH]c2n(C)c1=S,105%
6,COc1ccc(/C=C(\C#N)n2nnc3cc(Cl)ccc32)cc1,-47.6% (active)
7,O=C(CN1C(=O)NC2NC(=O)NC21)N/N=C/c1ccccc1[N+](=O)[O-] (stereo not given),83.3%
8,CCN(CC)CC(O)COc1c(Br)c(Br)c(Br)c2c1OC(C)(C)C2 (stereo not given),91.3%
9,CCCNc1nc2ccccc2c2c1S(=O)(=O)c1ccc(Cl)cc1C2=O,15.6%
10,CS(=O)(=O)Nc1cncc(-c2ccc3ncnc(Nc4cncc(Cl)c4)c3c2)c1,82.4%
11,CN(C)c1ccc(C(=O)OCCCCCCl)cc1,78.4%
12,CN(C)c1ccc(-c2c(C#N)c(N)nn2C(=O)c2ccc(NC(=O)c3ccccn3)cc2)cc1,102%
13,COCCn1cc(-c2csc(-c3cn(C)c4ccc(Br)cc34)n2)c2cccnc21,75.6%
14,CC1(C)COB(OCC(C)(C)COB2OCC(C)(C)CO2)OC1,107%
15,Cc1c[n+](Cc2ccc3ccccc3c2)cn1Cc1ccc2ccccc2c1,-0.361% (active)
16,Cn1cc(-c2csc(-c3c[nH]c4ccccc34)n2)c2cnccc21,80.6%
17,CCOC(=O)C#Cc1c(C(=O)OCC)nnn1Cc1ccc([N+](=O)[O-])cc1,65.3%
18,CCn1cc(C(=O)O)c(=O)c2cc(F)c(N3CCN(CC(=O)Nc4ccc(S(=O)(=O)Nc5nccc(C)n5)cc4)C(C)C3)c(F)c21 (stereo not given),95.7%
19,C=C1C(=O)O[C@H]2[C@H]1CC/C(COC(=O)/C=C\C(=O)NCc1ccc(Cn3c(=O)sn(CCI)c3=O)cc1)=C\CC[C@@]1(C)O[C@@H]21,99.1%
20,CC1CN(S(=O)(=O)c2oc(-c3ccc(Cl)cc3)nc2C#N)CC(C)O1 (stereo not given),91.1%

row,SMILES,growth
1,Cc1ccc(C)n1-c1ccccc1-n1c(C)ccc1C,87.2%
2,CCCCCCC12CCC(=O)N1CCc1cncn12 (stereo not given),116%
3,CNC(=O)c1[nH]cc(-c2ccc(OC)cc2)c1-c1cc(OC)c2c(c1OC)OCO2,66.9%
4,C#Cc1c2c(c(OC)c3c1OCO3)[C@H]([C@H]1OC(=O)c3c1ccc(OC)c3OC)N(C)CC2,85.8%
5,C=CCc1c(O)c(C(=O)/C=C/c2ccccc2)c(OC)c2ccoc12,72.9%
6,O=S(=O)(Nc1ccc(F)cc1F)c1ccc(-c2cnc(C3CC3)o2)cc1,-13.1% (active)
7,CN1CCN(c2cc(Nc3cc(C4CC4)[nH]n3)nc(Nc3ccc(CC(=O)NCc4cccc(F)c4)cc3)n2)CC1,-56% (active)
8,CC(C)(C)[Si](C)(C)OC1[C@@H](CNC(=O)NC(=O)NC(N)=O)O[C@@H](n2cnc3c(NC(=O)Nc4ccccc4)ncnc32)[C@H]1O[Si](C)(C)C(C)(C)C (stereo not given in full),84.1%
9,COc1ccc(OC)c(-c2nc(SCC(=O)c3ccc(C#N)cc3)[nH]c(=O)c2C#N)c1,93.7%
10,COc1ccc(C(C)=O)cc1S(=O)(=O)Nc1c(N)nc(SC)[nH]c1=O,98.2%
11,CCOC(=O)C1=C(N)Oc2c(sc3c(F)cccc23)C1c1ccc(O)cc1 (stereo not given),31.3%
12,CCNCCNc1cc(-c2ccc(C(F)(F)F)cc2)c(C#N)c2nc3ccccc3n12,-95.5% (active)
13,Cn1cc(-c2ccc3nc(-c4ccc(CC(=O)ONc5cc(C(C)(C)C)on5)cc4)cnc3c2)cn1,37.4%
14,Cn1cc(C(=O)c2nc(-c3c[nH]c4ccccc34)no2)c2cc(F)ccc21,27.4%
15,COc1ccc(CNc2c3ccccc3nc3ccccc23)cc1,61.8%
16,O=[N+]([O-])c1cccc(-c2nc3cc4nc5ccccc5[nH]c4cc3n2)c1,101%
17,COc1c(C(=O)Nc2ccc(C)c(Br)c2)ccc2ccccc12,88.4%
18,O=C1C(Cl)=C(NCCCCCCNC2=C(Cl)C(=O)c3ccccc3C2=O)C(=O)c2ccccc21,117%
19,O=C1c2c(c3c4ccccc4[nH]c3c3ccc4ccccc4c23)C(=O)N1CCN1CCNCC1,85%
20,COc1ccccc1CNc1c2ccccc2nc2ccccc12,63.5%

# System: SNB-19 CNS
# Experiment: as above
# Details: 10 µM unless noted
row,SMILES,growth
1,COc1cc2c(c(OC)c1OC)CCC(c1cccc(NC(=O)c3ccc(Br)cc3)c1)O2 (stereo not given),86%
2,N#Cc1nc(-c2ccc(F)cc2)oc1S(=O)(=O)N1CCCCC1,96.5%
3,Clc1ccc(/C=N\N=C\c2ccc(Cl)c(Cl)c2)cc1Cl,95.1%
4,C1CCC([PH+](C2CCCCC2)C2CCCCC2[PH+](C2CCCCC2)C2CCCCC2)CC1.[Au].[CH-]1CCCCC1C1CCCC[N-]1 (stereo not given),-96.6% (active)
5,Cn1c(=O)c2nc(/C=C/c3ccccc3)c(=O)[nH]c2n(C)c1=S,105%
6,COc1ccc(/C=C(\C#N)n2nnc3cc(Cl)ccc32)cc1,9.63% (active)
7,O=C(CN1C(=O)NC2NC(=O)NC21)N/N=C/c1ccccc1[N+](=O)[O-] (stereo not given),96.8%
8,CCN(CC)CC(O)COc1c(Br)c(Br)c(Br)c2c1OC(C)(C)C2 (stereo not given),73.4%
9,CCCNc1nc2ccccc2c2c1S(=O)(=O)c1ccc(Cl)cc1C2=O,24.4%
10,CS(=O)(=O)Nc1cncc(-c2ccc3ncnc(Nc4cncc(Cl)c4)c3c2)c1,68.2%
11,CN(C)c1ccc(C(=O)OCCCCCCl)cc1,95.6%
12,CN(C)c1ccc(-c2c(C#N)c(N)nn2C(=O)c2ccc(NC(=O)c3ccccn3)cc2)cc1,99.4%
13,COCCn1cc(-c2csc(-c3cn(C)c4ccc(Br)cc34)n2)c2cccnc21,78.5%
14,CC1(C)COB(OCC(C)(C)COB2OCC(C)(C)CO2)OC1,110%
15,Cc1c[n+](Cc2ccc3ccccc3c2)cn1Cc1ccc2ccccc2c1,17.7%
16,Cn1cc(-c2csc(-c3c[nH]c4ccccc34)n2)c2cnccc21,48.8%
17,CCOC(=O)C#Cc1c(C(=O)OCC)nnn1Cc1ccc([N+](=O)[O-])cc1,87.9%
18,CCn1cc(C(=O)O)c(=O)c2cc(F)c(N3CCN(CC(=O)Nc4ccc(S(=O)(=O)Nc5nccc(C)n5)cc4)C(C)C3)c(F)c21 (stereo not given),98.7%
19,C=C1C(=O)O[C@H]2[C@H]1CC/C(COC(=O)/C=C\C(=O)NCc1ccc(Cn3c(=O)sn(CCI)c3=O)cc1)=C\CC[C@@]1(C)O[C@@H]21,99%
20,CC1CN(S(=O)(=O)c2oc(-c3ccc(Cl)cc3)nc2C#N)CC(C)O1 (stereo not given),97.5%

row,SMILES,growth
1,Cc1ccc(C)n1-c1ccccc1-n1c(C)ccc1C,108%
2,CCCCCCC12CCC(=O)N1CCc1cncn12 (stereo not given),105%
3,CNC(=O)c1[nH]cc(-c2ccc(OC)cc2)c1-c1cc(OC)c2c(c1OC)OCO2,93.9%
4,C#Cc1c2c(c(OC)c3c1OCO3)[C@H]([C@H]1OC(=O)c3c1ccc(OC)c3OC)N(C)CC2,92.7%
5,C=CCc1c(O)c(C(=O)/C=C/c2ccccc2)c(OC)c2ccoc12,46.6%
6,O=S(=O)(Nc1ccc(F)cc1F)c1ccc(-c2cnc(C3CC3)o2)cc1,46.5%
7,CN1CCN(c2cc(Nc3cc(C4CC4)[nH]n3)nc(Nc3ccc(CC(=O)NCc4cccc(F)c4)cc3)n2)CC1,40%
8,CC(C)(C)[Si](C)(C)OC1[C@@H](CNC(=O)NC(=O)NC(N)=O)O[C@@H](n2cnc3c(NC(=O)Nc4ccccc4)ncnc32)[C@H]1O[Si](C)(C)C(C)(C)C (stereo not given in full),98.3%
9,COc1ccc(OC)c(-c2nc(SCC(=O)c3ccc(C#N)cc3)[nH]c(=O)c2C#N)c1,97.6%
10,COc1ccc(C(C)=O)cc1S(=O)(=O)Nc1c(N)nc(SC)[nH]c1=O,109%
11,CCOC(=O)C1=C(N)Oc2c(sc3c(F)cccc23)C1c1ccc(O)cc1 (stereo not given),48.9%
12,CCNCCNc1cc(-c2ccc(C(F)(F)F)cc2)c(C#N)c2nc3ccccc3n12,-78.1% (active)
13,Cn1cc(-c2ccc3nc(-c4ccc(CC(=O)ONc5cc(C(C)(C)C)on5)cc4)cnc3c2)cn1,67.4%
14,Cn1cc(C(=O)c2nc(-c3c[nH]c4ccccc34)no2)c2cc(F)ccc21,38.8%
15,COc1ccc(CNc2c3ccccc3nc3ccccc23)cc1,34%
16,O=[N+]([O-])c1cccc(-c2nc3cc4nc5ccccc5[nH]c4cc3n2)c1,102%
17,COc1c(C(=O)Nc2ccc(C)c(Br)c2)ccc2ccccc12,95.3%
18,O=C1C(Cl)=C(NCCCCCCNC2=C(Cl)C(=O)c3ccccc3C2=O)C(=O)c2ccccc21,96.3%
19,O=C1c2c(c3c4ccccc4[nH]c3c3ccc4ccccc4c23)C(=O)N1CCN1CCNCC1,74.3%
20,COc1ccccc1CNc1c2ccccc2nc2ccccc12,35.8%
